High-throughput results as filed in PubChem.
A selection: hits, their analogues and other compounds. The true share with any hit is near 11%.
PNC assembly inh: High Content Assay for Compounds that inhibit the Assembly of the Perinucleolar Compartment; 140,000 tested, 3.1% active; PC3M PTB-GFP, PNC prevalence imaging, 16 h; stronger effect = lower value; AID 2417, 2010; activity change (PNC), negative = inhibition, % at 10 µM;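 active means readout at or below -70, meaning at least 70% loss of cells showing the perinucleolar compartment, a nuclear body marking cancer cells; inconclusive means readout between -30 and a set limit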;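 further: plate controls were DMSO wells for no effect and camptothecin positive control wells for full effect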
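Read-out is percentage of cells bearing a perinucleolar compartment, from automated 20x imaging of fixed, Hoechst-stained PC3M PTB-GFP cells. Cells were seeded 4 h, then exposed 16 h to compound (23 nl of library stock) in duplicate plates.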
ALDH1A1 inh: qHTS Assay for Inhibitors of Aldehyde Dehydrogenase 1 (ALDH1A1); Purified ALDH1A1, NADH fluorescence, propionaldehyde substrate; 220,000 tested, 7.3% active; Potency, µM (doses to about 75.3 µM), for inactives: at the top dose activity, negative = inhibition, usual class: inhibitors; Aldehyde dehydrogenase 1A1 (Homo sapiens), P00352; active means well fitted inhibition curve with a large enough effect, not every such curve was filed as active; inconclusive means small, poorly fitted or top-dose-only effect, or another doubt; inactive means no such curve, though single readings can be large or run the other way;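 further: potency means the concentration at half of the fitted maximal effect; plate controls were no enzyme wells and a reference inhibitor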
HPGD inh: qHTS Assay for Inhibitors of HPGD (15-Hydroxyprostaglandin Dehydrogenase); Potency, µM, for inactives: at the highest dose activity change, negative = inhibition, actives largely listed as inhibitors; 15-hydroxyprostaglandin dehydrogenase [NAD(+)] (Homo sapiens), P15428; AID 894, 2007; purified HPGD, NADH fluorescence kinetic, PGE2 substrate; 150,000 tested, 4.3% active; active means well fitted inhibition curve with a large enough effect, not every such curve was filed as active; inconclusive means small, poorly fitted or top-dose-only effect, or another doubt; inactive means no such curve, though single readings can be large or run the other way; further: potency means the concentration at half of the fitted maximal effect; on the % scale 0 is the no-effect control and ±100 the full control effect
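20 nM HPGD preincubated 15 min at room temperature with compound in 50 mM Tris-HCl pH 8, 0.01% Tween 20. Started with 1 mM NAD+ and 30 uM prostaglandin E2; NADH fluorescence (360/450 nm) read 5 times over 30-s intervals, last minus first.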
HTT aggregate: qHTS Multiplex Assay to Identify Dual Action Probes in a Cell Model of Huntington: Aggregate Formation (GFP). PC12 HttQ103-GFP aggregates, Acumen cytometry, 40 h. Potency, µM (highest dose often 46.1 µM), inactives show at the top dose activity change, negative = inhibition, hits mostly inhibitors. 220,000 tested, 1.1% active; further: potency means the concentration at half of the fitted maximal effect; on the % scale 0 is the no-effect control and ±100 the full control effect; nearly all actives have a fitted effect of over 60% in size
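Using laser scanning cytometry, GFP-positive aggregates were counted after lysis of PC12 cells induced with 100 nM tebufenozide to express HTT exon 1 Q103–GFP. Compounds were tested in titration.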
HTT cytoprotect: qHTS Multiplex Assay to Identify Dual Action Probes in a Cell Model of Huntington: Cytoprotection (ATP); PC12 HTT-Q103 induced, cytoprotection, ATP luminescence, 40 h; Potency, µM (series often up to 56.4 µM), inactives show cytoprotection (ATP increase), most hits filed as activators; 230,000 tested, 0.14% active; AID 1471, 2008; further: potency means the concentration at half of the fitted maximal effect; % of control where 0% means no effect; nearly all actives have a fitted effect of over 45% in size
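PC12 cells stably carrying ecdysone-inducible Htt exon 1 (Q103)–GFP were induced with 100 nM tebufenozide (final) alongside library compounds in a dose series. Cytoprotection was scored as retained ATP by ATPlite luminescence.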
CBFb-RUNX1 inh: qHTS Assay for Compounds Blocking the Interaction Between CBF-beta and RUNX1 for the Treatment of Acute Myeloid Leukemia. AlphaScreen CBFb-His/RUNX1-biotin binding, biochemical. 230,000 tested, under 10 active. Runt-related transcription factor 1 (Homo sapiens) + Core-binding factor subunit beta …. Potency, µM (titrated, usually from 59.8 µM), for the others: at the highest dose activity, negative = inhibition, usual class: inhibitors; further: % of control where 0% means no effect
Target sequence (Q01196 whole entry, looked up): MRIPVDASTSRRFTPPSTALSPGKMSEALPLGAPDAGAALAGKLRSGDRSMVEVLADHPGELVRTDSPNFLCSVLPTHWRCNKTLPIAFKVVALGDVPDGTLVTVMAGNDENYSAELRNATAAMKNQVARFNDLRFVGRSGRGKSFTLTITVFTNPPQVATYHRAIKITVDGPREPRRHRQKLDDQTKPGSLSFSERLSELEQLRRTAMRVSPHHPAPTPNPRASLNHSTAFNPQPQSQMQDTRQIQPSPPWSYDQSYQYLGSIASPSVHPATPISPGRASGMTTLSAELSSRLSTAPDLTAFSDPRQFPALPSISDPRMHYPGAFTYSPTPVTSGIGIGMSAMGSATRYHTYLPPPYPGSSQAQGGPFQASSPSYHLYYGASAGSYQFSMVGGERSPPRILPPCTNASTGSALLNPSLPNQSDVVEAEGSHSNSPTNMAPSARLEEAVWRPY
Target sequence (Q13951 whole entry, looked up): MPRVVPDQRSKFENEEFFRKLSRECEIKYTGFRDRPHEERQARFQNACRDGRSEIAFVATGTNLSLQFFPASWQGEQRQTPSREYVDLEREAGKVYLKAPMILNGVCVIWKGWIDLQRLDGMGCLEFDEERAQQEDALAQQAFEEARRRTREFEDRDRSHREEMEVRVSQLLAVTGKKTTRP
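AlphaScreen binding: CBFb-His and RUNX1-biotin (30 nM each) preincubated 20 min, compound added for 15 min, then nickel and streptavidin beads for 90 min, all at room temperature. Disruption of the interaction by any mechanism counts as activity.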
* = called active by the depositor; ? = inconclusive; . = not tested or not shown; [ ] = dose if it differs, or a comment. Unless noted, the call rests on the fitted dose curve; in most records, active means well fitted curve in the direction sought with a large enough effect; inconclusive means small, poorly fitted or top-dose-only effect, or another doubt; inactive means no such curve, though single readings can be large; an effect the other way counts as inactive or inconclusive.

SMILES	PNC assembly inh	ALDH1A1 inh	HPGD inh	HTT aggregate	HTT cytoprotect	CBFb-RUNX1 inh
COc1ccc(/C=C2\N=C3CCCCCN3C2=O)cc1OC	4	14µM*	-17%	13%	-15%	3%
CCOC(=O)CCN1C(=O)[C@H]2[C@H]3[C@H](O)[C@H](O)C/C(=N/NC(=O)OCC)[C@H]3CC[C@@H]2C1=O	.	5%[13.5 µM]	.	.	-1%[10 µM]	2%[13.1 µM]
COc1cc(NC(=O)c2ccccc2)c(OC)cc1NC(C)=O	3	-8%	4%	8%	-4%	4%
C=C(C)C1CC=C(C)CC1 (configuration not stated)	.	.	.	7%	-20%	.
O=C(c1cc2ccccc2oc1=O)N(Cc1cccs1)Cc1cccs1	-21	11µM*	-21%	5%	1%[10 µM]	9%
CC(=O)OCC1=C(C(=O)O)N2C(=O)C(NC(=O)Cc3cccs3)C2SC1 (configuration not stated)	.	-13%	20µM*	.	-39%	?
COc1ccc(S(=O)(=O)N(CCCN2CCOCC2)Cc2cccc3ccccc23)cc1	?	6.3µM*	-22%	-10%[9.22 µM]	-43%	19%
Cc1cccn2c(=O)c(C=Nc3ccc(Cl)cc3)c(NCCO)nc12	-100*	?	?	-15%	27%[10 µM]	-1%
COc1ccc2c(C(=O)CN3CCN(c4ccccc4)CC3)c[nH]c2c1	-22	-6%	-9%	3%[9.22 µM]	16%	-4%
COc1ccc2cc1Oc1cc3c(cc1OC)CC[N+](C)(C)C3Cc1ccc(cc1)Oc1c(OC)c(OC)cc3c1C(C2)[N+](C)(C)CC3 (configuration not stated)	.	.	.	10%	-5%	.
Cc1ccc(-n2nnnc2SCC(=O)N2c3ccccc3NC(=O)C2(C)C)cc1	-100*	-4%	0%	-5%	-6%[10 µM]	2%
Cc1ccc(CSCC(=O)N2CCCC2)cc1	.	-1%	.	5%	?	3%
O=C(Nc1nccs1)c1cc2c(s1)CCCCC2	-2	?	?	13µM*	-69%[10 µM]	-2%
CCc1ccc(S(=O)(=O)NC(=S)NC2CCCCC2)cc1	.	25µM*	.	-1%	-21%	8%
C=CCOCCN1C(=O)C2C3C=CC(C2C1=O)C1C2C(=O)N(CCOCC=C)C(=O)C2C31 (configuration not stated)	.	14µM*	.	-12%	-2%	-3%
Cc1ccc(S(=O)(=O)N(CC(=O)N2CCN(c3ccc(F)cc3)CC2)C2CCCCC2)cc1	43	?	-9%	-10%	-31%	-6%
COc1ccc(CCn2c(C)cc(C(=O)CSc3nc(N)cc(=O)[nH]3)c2C)cc1	47	-5%	-13%	7.1µM*	-59%	-15%
COc1ccc(S(=O)(=O)N2CCOCC2)cc1NC(=O)CSc1n[nH]c(C(C)C)n1	.	25µM*	.	18%	-8%[10 µM]	-8%
O=C(CSc1nc2ccccc2s1)Nc1ccc(Cl)c(C(=O)O)c1	.	2.5µM*	.	1%	.	11%
O=c1c(O)cc(C2Oc3cc(O)cc(O)c3CC2O)cc2c(C3Oc4cc(O)cc(O)c4CC3O)cc(O)c(O)c12 (configuration not stated)	.	-15%	13µM*	.	.	.
Cc1cccc(N2CCN(C(=O)CSCc3c(C)noc3C)CC2)c1C	20	-4%	-13%	7.1µM*	-14%[10 µM]	0%
O=[N+]([O-])c1nn(-c2ccc3c(c2)OCCO3)n(O)c1=NC1CCCCCC1	13	14µM*	-4%	9%	-7%[10 µM]	?
Cc1ccc(CN2CCSCC2)c(C)c1	-6	-6%	-4%	13%	.	3%
COc1ccc(C(=O)N/N=C/c2sc3ccccc3c2O)cc1	?	5%	-6%	11µM*	-80%[10 µM]	?
Cn1ccnc1Sc1ccccc1[N+](=O)[O-]	.	-5%	.	3%	-16%	-7%
SMILES	PNC assembly inh	ALDH1A1 inh	HPGD inh	HTT aggregate	HTT cytoprotect	CBFb-RUNX1 inh
CCn1c(=NC(=O)CN2C(=O)CCC2=O)sc2c(C)cc(C)cc21	24	-8%	14µM*	-11%	-27%	-1%
C1CN(c2nc(N3CCOCC3)nc(N3CCOCC3)n2)CCO1	.	.	.	12%[9.22 µM]	23%[10 µM]	0%
COc1cccc(C2=NOC(C(=O)Nc3cccnc3)C2)c1 (configuration not stated)	38	7%	-13%	-7%	0%	2%
CC(C)Cc1nnc(NC(=O)CCc2c[nH]c3ccccc23)s1	.	?	.	-5%	-52%	-7%
CCCc1cc(-c2n[nH]c(=S)n2CC(C)C)cs1	-7	11µM*	?	9%	.	1%
CC1(C)CC(=O)C(=Cc2cn(-c3ccccc3)nc2-c2ccc(Cl)cc2)C(=O)C1	20	?	1.1µM*	1%	-15%	3%
CC(C)(CO[C@H]1C[C@H]2CC[C@@]1(C)C2(C)C)[N+](=O)[O-]	.	17%[13.5 µM]	-12%	.	7%[10 µM]	.
O=C(NCc1ccc2c(c1)OCO2)O[C@@H]1C(=O)c2cc(Br)ccc2O[C@H]1c1ccc2c(c1)OCO2	.	-4%	-10%	.	-9%	-4%
O=C(Nc1nc2ccccc2s1)c1ccc(N2CCCCC2)c([N+](=O)[O-])c1	80	11µM*	-6%	-24%	-6%[10 µM]	?
COc1ccc(-n2c(O)c(/C=N/Nc3nc(C)cc(C)n3)c3ccccc3c2=O)cc1OC	.	0.79µM*	.	?	-45%	-24%
CN(C)c1ccc(N=Nc2ccccc2C(=O)OCC(=O)NC2CCCC2)cc1	-115*	-8%	.	6.3µM*	-20%[10 µM]	.
S=c1[nH]nc(-c2cc(-c3ccccc3)n[nH]2)n1/N=C/c1ccccc1	.	.	.	-26%[9.22 µM]	11%[10 µM]	-1%
NNC(=O)c1[nH]c2ccc(Cl)cc2c1-c1ccccc1	.	1.1µM*	.	-31%[9.22 µM]	-22%[10 µM]	-1%
COC(=O)C1CCN(C(=O)COc2ccc(Cl)cc2)CC1	-8	-15%	0%	0%	1%	8%
CCOc1ccccc1CNC(=O)c1cc2oc3ccccc3c2n1C	22	?	?	?	-21%	-11%
CCOc1ccccc1-n1c(SCC(=O)N2CCCc3ccccc32)nnc1-c1cccnc1	21	13µM*	-1%	-10%	7%[10 µM]	-1%
CC(=O)Nc1ccc(S(=O)(=O)Nc2ccc([N+](=O)[O-])cc2)cc1	.	?	22µM*	25%	-104%	5%
O=C(NC(N1CCCCCC1)C(Cl)(Cl)Cl)c1ccccc1Cl (configuration not stated)	13	11µM*	-17%	5%	-6%[10 µM]	6%
